# Only some compounds are listed: those with a hit (about 19% of all), similar ones and a draw of the others.
# RORg inh = inhibitors of mouse ROR gamma transcriptional activity; Drosophila S2 Gal4-RORgamma UAS-luciferase reporter, 20 h; Potency, µM (series often up to 53.6 µM), actives largely listed as inhibitors; P51450; hit rate 5.4% among 310,000; also: nearly all actives have a fitted effect of over 60% in size
#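 Drosophila S2 cells stably expressing Gal4-DBD/mouse RORγ fusion under metallothionein promoter plus UAS-luciferase; compound 1 h, then 700 uM CuSO4 induction for 20 h at ambient temperature; inhibition read as reduced luminescence.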
# DT40 TDP1 CPT = growth inhibition of DT40 Tdp1-/-;hTDP1 cells with camptothecin (screen for TDP1 inhibitors); chicken DT40 Tdp1-/-;hTDP1 cells + 20 nM CPT, ATP luminescence, 48 h; Potency, µM (titrated, usually from 46.2 µM), actives largely listed as inhibitors; hit rate 12% among 420,000; also: nearly all actives have a fitted effect of over 55% in size
#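 Chicken DT40 Tdp1-/- cells complemented with human TDP1, 400 cells/well, exposed to compounds plus 20 nM camptothecin for at least 48 h at 37 C; viability read as ATP content by CellTiter-Glo luminescence.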
# VP16 counter = inhibits Gal4-VP16 luciferase reporter, ROR gamma counter-screen | Drosophila S2 Gal4-VP16 UAS-luciferase, luminescence, 20 h | Potency, µM (top dose mostly 53.6 µM), most hits filed as inhibitors | hit rate 3.5% among 310,000;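 also: Gal4-VP16 expression switched on by copper sulfate through the metallothionein promoter; nearly all actives have a fitted effect of over 50% in size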
# TDP1 block = inhibitors of human tyrosyl-DNA phosphodiesterase TDP1. Q9NUW8. recombinant TDP1, AlphaScreen DNA substrate cleavage. hit rate 0.28% among 350,000. Potency, µM (top dose mostly 130 µM), actives largely listed as inhibitors; also: nearly all actives have a fitted effect of over 40% in size
# Target sequence (Q9NUW8 whole entry, looked up): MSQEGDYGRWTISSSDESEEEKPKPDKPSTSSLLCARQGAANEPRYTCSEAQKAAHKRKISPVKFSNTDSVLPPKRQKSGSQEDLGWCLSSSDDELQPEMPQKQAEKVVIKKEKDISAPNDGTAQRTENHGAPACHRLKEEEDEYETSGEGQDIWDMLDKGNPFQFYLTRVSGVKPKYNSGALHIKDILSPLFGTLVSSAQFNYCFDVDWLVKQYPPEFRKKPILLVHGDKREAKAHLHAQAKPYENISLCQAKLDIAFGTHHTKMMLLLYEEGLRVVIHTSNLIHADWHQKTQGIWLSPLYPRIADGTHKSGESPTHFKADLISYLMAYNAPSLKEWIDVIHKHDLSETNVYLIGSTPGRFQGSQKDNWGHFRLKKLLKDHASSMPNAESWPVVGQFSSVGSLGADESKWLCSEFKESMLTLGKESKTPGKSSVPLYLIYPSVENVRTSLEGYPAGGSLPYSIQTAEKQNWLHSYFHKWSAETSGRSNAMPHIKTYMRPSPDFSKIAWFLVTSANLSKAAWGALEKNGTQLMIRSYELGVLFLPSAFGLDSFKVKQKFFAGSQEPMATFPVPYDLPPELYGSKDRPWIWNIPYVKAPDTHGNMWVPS
#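 Enzyme-compound mixtures sat 15 min at room temperature, followed by a 5 min reaction with 15 nM final substrate and 10 min with AlphaScreen beads. Recombinant human Tdp1 was used at 1 nM final.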
# TDP1 cell noCPT = qHTS for Inhibitors of human tyrosyl-DNA phosphodiesterase 1 (TDP1): qHTS in cells in absence of CPT. Potency, µM (doses to about 46.2 µM), usual class: inhibitors. DT40 Tdp1-/- hTDP1 cells, no CPT, ATP luminescence, 48 h. hit rate 15% among 420,000; also: nearly all actives have a fitted effect of over 55% in size
#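 Stably hTDP1-transfected Tdp1-null chicken DT40 cells were treated with library compounds minus camptothecin and grown for at least 48 hr at 37 °C, after which cellular ATP was quantified by luminescence.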
# A number is an active result; . = inactive; ? = inconclusive; / = no result shown; [ ] = another dose, or the depositor's remark. Calls follow the shape of the dose curve; as a rule, active = well fitted curve in the direction sought with a large enough effect; inconclusive = small, poorly fitted or top-dose-only effect, or another doubt; inactive = no such curve, though single readings can be large; an effect the other way counts as inactive or inconclusive.
SMILES,RORg inh,DT40 TDP1 CPT,VP16 counter,TDP1 block,TDP1 cell noCPT
O=C1CC(NCc2ccc(F)cc2)C(=O)N1c1ccccc1 (configuration not stated),.,.,.,.,.
CCc1cccc(CC)c1NC(=O)C(CC)Sc1nc2ccsc2c(=O)n1CCC(=O)O (configuration not stated),/,?,/,/,.
CCN(C(=O)CSc1nnc(Cn2nnc3ccccc32)o1)c1nc(C)cs1,.,?,.,.,?
COc1ccc(-c2cc3cc4c(cc3cn2)OCO4)cc1,/,.,/,.,.
N#C/C(=C\c1cccnc1)C(=O)NC1CCCCC1,?,?,?,.,23.1µM
CCOC(=O)C1C(C(=O)OC)=C(c2ccc(OC)cc2)c2ccccc2N1S(=O)(=O)C(F)(F)F (configuration not stated),.,?,.,.,16.4µM
Cc1nc2ccccn2c1C(=O)N/N=C/c1cc(C)n(-c2ccc(Br)cc2)c1C,11.2µM,18.4µM,?,.,20.6µM
COc1ccc(NS(=O)(=O)c2ccc(NC(=S)NCC3CCCO3)cc2)cc1 (configuration not stated),?,15µM,.,.,?
COc1ccc(CN2CCN(c3cc(C)nc4c5c(C)cc(C)nc5nn34)CC2)cc1F,.,?,.,.,?
COc1cc(OC)cc(C(=O)NC(C(=O)N2CCc3ccccc3C2)C(C)C)c1 (configuration not stated),.,21µM,.,.,?
CCCn1cc(S(=O)(=O)c2ccccc2)c(=O)c2cc(F)c(N3CCCC3)cc21,/,?,/,.,?
Cc1cccc(C(=O)Oc2ccccc2/C=N/Nc2ccc([N+](=O)[O-])cc2)c1,?,29.1µM,.,.,16.4µM
Fc1cccc(Cl)c1Cn1ncc2ccccc21,.,.,?,/,.
COc1ccc(CCCNC(=O)C2CCC(=O)N(CC3CCCCC3)C2)cc1 (configuration not stated),.,16.4µM,.,/,18.4µM
CCCn1c(=O)c2ccccc2n2c(SCC(=O)c3ccc(F)cc3)nnc12,.,/,.,.,/
COc1cccc(C2CC(=O)Nc3cc(C)c(C)cc32)c1 (configuration not stated),/,?,/,/,14.6µM
Cc1cnc(NC(=O)C2CCC(C(C)(C)C)CC2)s1 (configuration not stated),?,?,?,.,?
COc1ccc(/C=N/NC(=O)c2cc(-c3ccccc3OC(C)C)nc3ccccc23)cc1CN1CCOCC1,.,?,.,.,?
O=C(Nc1cccc(-c2csc(Nc3ccccc3)n2)c1)c1ccccc1,.,?,.,.,20.6µM
COc1cc2c(cc1OC)CN(Cc1ccc(OC)c(C)c1OC)CC2,.,29µM,.,.,21µM
COc1cccc(C(=S)N2CCCC2)c1OC,?,.,0.0794µM,.,.
Cn1nc(C(C)(C)C)cc1C(=O)NNC(=O)c1ccccc1Cl,?,?,.,.,?
O=C(NC(=S)N1CCOCC1)C12CC3CCC(CC(C3)C1)C2,4.5µM,.,6.3µM,.,?
O=C(Nc1cccs1)NC1CCCC1,.,.,.,.,.
CCCCN(C)c1c(C)nc2ccc(C(=O)NCc3ccc(OC)cc3)cn12,/,13µM,/,/,13µM
SMILES,RORg inh,DT40 TDP1 CPT,VP16 counter,TDP1 block,TDP1 cell noCPT
COC(=O)[C@@]12C[C@@H](CC(=O)NCCCCc3ccccc3)C(=O)N(Cc3ccco3)C1=CCC(C)(C)C2,/,16µM,/,/,?
CCc1c(C)sc(NC(=O)C2CC2)c1C(=O)OC(C)C,.,?,.,.,?
COc1ccc(OCC(=O)N2CCN(c3cccc(Cl)c3)CC2)cc1,.,?,.,.,?
COc1ccccc1NC(=O)Nc1nc(CC(=O)Nc2ccc(F)cc2)cs1,/,?,/,.,16.4µM
O=C(Cc1ccc([N+](=O)[O-])cc1)Nc1cccc(C(F)(F)F)c1,?,?,.,.,?
Cc1ccc(-c2cc(C(=O)N/N=C/C=C/c3ccccc3)n[nH]2)s1,4µM,16µM,7.1µM,.,?
Cc1ccc(C(=O)N(CC(=O)NC2CCCC2)c2ccccc2C)s1,.,?,.,.,?
Cc1ccc(OCC(=O)Nc2ccccc2OCc2cc(=O)n3ccccc3n2)cc1C,/,.,/,.,.
